Experimental data published in PubChem BioAssay (Tox21).
Records with an inconclusive call do not appear. Calls of active or inactive are those of the source. Unless noted, calls follow the shape of the dose curve; as a rule, active = well fitted curve in the direction sought with a large enough effect in the repeat runs; inconclusive = weak or mixed curves; inactive = no such curve, though single readings can be large; an effect the other way counts as inactive or inconclusive.

How the values were obtained:
[1] = A CellTox Green Cytotoxicity Assay to monitor cytotoxicity in HEK293 cells - 32 hour (AID 1224881); also: nearly all actives have a fitted effect of over 40% in size; also: potency is read from the fitted curve at half-maximal effect
How it was run: (§1)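 Read-out: fluorescence of a cell-impermeant cyanine dye staining DNA of dead cells, proportional to cytotoxicity. HEK293, 600 cells/well with reagent, compound (23 nL DMSO) added after 5 h; reads at 0, 8, 16, 24, 32, 40 h.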

[2] = A CellTox Green Cytotoxicity Assay to monitor cytotoxicity in HepG2 cells - 0 hour (AID 1224882); also: nearly all actives have a fitted effect of over 35% in size
How it was run: (§2)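 HepG2, 600 cells/well premixed w/ CellTox Green; 5 h settle, 37 C/5% CO2; pintool cpd add (DMSO); 37 C, 40 h; fluorescence read at 0, 8, 16, 24, 32, 40 h.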

[3] = A CellTox Green Cytotoxicity Assay to monitor cytotoxicity in HepG2 cells - 32 hour (AID 1224883); also: nearly all actives have a fitted effect of over 50% in size; also: potency is read from the fitted curve at half-maximal effect
How it was run: as §2

[4] = A CellTox Green Cytotoxicity Assay to monitor cytotoxicity in HEK293 cells - 8 hour (AID 1224884); also: nearly all actives have a fitted effect of over 35% in size
How it was run: as §1

[5] = qHTS RealTime-Glo MT Cell Viability Assay in HepG2 cells - 16 hour (AID 1224885); also: nearly all actives have a fitted effect of over 50% in size
How it was run: (§3)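 Viability was tracked continuously by NanoLuc luminescence from prosubstrate reduced by living HepG2 cells, at successive time points over 40 h of compound exposure. Cells with reagent were preincubated 5 h at 37 °C before compound addition.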

[6] = qHTS RealTime-Glo MT Cell Viability Assay in HEK293 cells - 24 hour (AID 1224886); also: nearly all actives have a fitted effect of over 50% in size; also: potency is read from the fitted curve at half-maximal effect
How it was run: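 Viability tracked continuously by luminescence as live cells reduce a prosubstrate for NanoLuc; HEK293 cells preincubated 5 h, compound-treated at 37 C, and read at 0, 8, 16, 24, 32 and 40 h.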

[7] = qHTS RealTime-Glo MT Cell Viability Assay in HEK293 cells - 8 hour (AID 1224887); also: top concentration of the series differs between compounds; nearly all actives have a fitted effect of over 50% in size
How it was run: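 Luminescence readout at each listed time point; HEK293, 600 cells/well, RealTime-Glo MT reagent added with cells; compounds pinned (23 nL in DMSO) after 5 h at 37 C; continuous culture at 37 C.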

[8] = qHTS RealTime-Glo MT Cell Viability Assay in HepG2 cells - 0 hour (AID 1224889); also: nearly all actives have a fitted effect of over 50% in size; also: potency is read from the fitted curve at half-maximal effect
How it was run: as §3

[9] = A CellTox Green Cytotoxicity Assay to monitor cytotoxicity in HepG2 cells - 8 hour (AID 1224890); also: nearly all actives have a fitted effect of over 45% in size
How it was run: as §2

[10] = qHTS assay to identify small molecule antagonists of the androgen receptor (AR) signaling pathway using the MDA cell line in the presence of 0.5 nM R1881 - cell viability counter screen (AID 1259242); also: nearly all actives have a fitted effect of over 45% in size
How it was run: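 Live-cell protease fluorescence, CellTiter-Fluor, 30 min at 37C. Cells: MDA-kb2, 3,000/well, preincubated 5 hr. Compounds plus 0.5 nM R1881 final, 16 hr, 37C, 0% CO2.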

[11] = target: Estrogen receptor (Homo sapiens) (UniProt P03372); assay: qHTS assay to identify small molecule antagonists of the estrogen receptor alpha (ER-alpha) signaling pathway using the BG1 cell line in the presence of 0.1 nM 17-beta-estradiol (AID 1259244); also: nearly all actives have a fitted effect of over 50% in size; also: potency is read from the fitted curve at half-maximal effect
How it was run: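 Luminescence after ONE-Glo (30 min, room temperature) measured ERE-luciferase activity in VM7Luc4E2 cells treated 22 h with compound and 0.1 nM final 17beta-estradiol as stimulator.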

[12] = qHTS assay to identify small molecule HDAC inhibitors (AID 1259364);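 also: wild-type HCT-116 cells with endogenous class I/II HDAC activity; top concentration of the series differs between compounds; nearly all actives have a fitted effect of over 45% in size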
How it was run: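 HCT-116 (wild type), 1,500 cells/well, overnight; compound 2 hr 37C 5% CO2; HDAC-Glo I/II reagent 30 min RT; luminescence readout.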

[13] = qHTS assay to identify small molecule HDAC inhibitors - cell viability counter screen (AID 1259365)
How it was run: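 Viability readout: CellTiter-Glo luminescence. Wild-type HCT-116 cells, 2hr compound treatment following overnight attachment at 37 C.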

[14] = qHTS assay to identify small molecule agonists of the sonic hedgehog signaling (Shh) pathway - cell viability counter screen (AID 1259366); also: nearly all actives have a fitted effect of over 50% in size
How it was run: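 Viability measured fluorometrically (CellTiter-Fluor, 1hr, 37C) in 3T3 Gli1-Luc reporter cells after 23hr compound exposure within a 24hr incubation at 37C/5% CO2.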

[15] = qHTS assay to identify small molecule antagonists of the sonic hedgehog signaling (Shh) pathway - cell viability counter screen (AID 1259367); also: nearly all actives have a fitted effect of over 55% in size
How it was run: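 Viability was read by CellTiter-Fluor fluorescence in the same wells, reagent added 23 hr into compound treatment and incubated 1 hr at 37C. The 3T3 Gli1-Luc reporter cells (2,000/well) received conditioned medium after compound and ran 24 hr.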

[16] = qHTS assay to identify small molecule agonists of the sonic hedgehog signaling (Shh) pathway (AID 1259368; calls by dose curve;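 also: NIH/3T3-derived 3T3Gli1-Luc cells carrying a stable Gli1-driven firefly luciferase reporter; series mostly up to about 92 µM; nearly all actives have a fitted effect of over 15% in size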)
How it was run: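 Read-out: firefly luciferase luminescence from a Gli1 response element reporter stably integrated in NIH/3T3-derived 3T3Gli1-Luc cells, measured 30 min at room temperature after reagent addition. Compound exposure lasted 24 hr at 37 C, 5% CO2.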

[17] = A CellTox Green Cytotoxicity Assay to monitor cytotoxicity in HEK293 cells - 16 hour (AID 1224888); also: nearly all actives have a fitted effect of over 35% in size
How it was run: as §1

[18] = qHTS assay to identify small molecule antagonists of the estrogen receptor alpha (ER-alpha) signaling pathway using the BG1 cell line in the presence of 0.1 nM 17-beta-estradiol - cell viability counter screen (AID 1259241); also: nearly all actives have a fitted effect of over 40% in size
How it was run: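 The cell line endogenously expresses full-length ER-alpha and carries four EREs driving luciferase. Cells are cultured 5 days hormone-free, treated 22 hr with compounds and 0.1 nM estradiol, then viability is read by fluorescence.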

[19] = qHTS assay to identify small molecule phospholipidosis (PLD) inducers (AID 1259344; active = well fitted curve in the direction sought with a large enough effect; an effect the other way counts as inactive or inconclusive)
How it was run: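 Phospholipid accumulation was scored by imaging: fixed, Hoechst-counterstained HepG2 cells stained with LipidTOX Red after 24 h compound exposure at 37 C. Read-outs were pit count and pit intensity per well or per cell, with amiodarone and DMSO controls.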

Measured: Potency

Estrogen receptor (Homo sapiens), sequence (P03372 whole entry, looked up): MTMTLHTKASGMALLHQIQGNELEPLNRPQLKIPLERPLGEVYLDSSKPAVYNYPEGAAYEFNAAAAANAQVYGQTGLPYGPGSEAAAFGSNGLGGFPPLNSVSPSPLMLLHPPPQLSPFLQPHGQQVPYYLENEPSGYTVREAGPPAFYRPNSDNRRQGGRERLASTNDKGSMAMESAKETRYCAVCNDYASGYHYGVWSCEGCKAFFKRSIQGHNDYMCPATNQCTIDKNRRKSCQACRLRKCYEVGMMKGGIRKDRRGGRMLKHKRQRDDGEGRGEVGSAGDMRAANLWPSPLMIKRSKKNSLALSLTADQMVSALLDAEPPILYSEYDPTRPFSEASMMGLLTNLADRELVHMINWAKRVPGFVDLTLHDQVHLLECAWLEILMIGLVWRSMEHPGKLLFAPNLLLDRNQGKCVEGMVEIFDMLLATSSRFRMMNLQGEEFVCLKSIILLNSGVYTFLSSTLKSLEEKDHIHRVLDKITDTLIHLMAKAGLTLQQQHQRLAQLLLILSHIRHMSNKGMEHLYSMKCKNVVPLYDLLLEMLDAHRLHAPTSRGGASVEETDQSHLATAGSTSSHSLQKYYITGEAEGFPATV

Cc1c(N)cccc1[N+](=O)[O-]
not listed: [17] | [18] | [19]
inactive: all other assays above

C=C(C)C(=O)OCCOCC
active: [11] 54.7 µM
not listed: [7] | [18] | [19]
inactive: all other assays above

O=P(O)(OCc1ccccc1)OCc1ccccc1
not listed: [8] | [17] | [19]
inactive: all other assays above

CCn1cc(C(=O)O)c(=O)c2cnc(N3CCNCC3)nc21
not listed: [11] | [17] | [19]
inactive: all other assays above

O=C(O)c1nc(Cl)c(Cl)c(Cl)c1Cl
not listed: [6] | [11] | [14] | [19]
inactive: all other assays above

CCNc1cc(O)ccc1C
active: [1] 34.3 µM
not listed: [14] | [15] | [16] | [17] | [19]
inactive: all other assays above

COc1cc2nc(N3CCN(C(=O)C4COc5ccccc5O4)CC3)nc(N)c2cc1OC (configuration not stated)
active: [3] 23.9 µM | [6] 21.3 µM | [8] 10.7 µM
not listed: [7] | [11] | [13] | [19]
inactive: all other assays above

CC[N+]1(CC)CCC(=C(c2ccccc2)c2ccccc2)C1C (configuration not stated)
not listed: [6] | [11] | [14] | [17]
inactive: all other assays above

Nc1ccc([N+](=O)[O-])c(C(F)(F)F)c1
not listed: [17] | [19]
inactive: all other assays above

CCC(=O)O[C@]1(C(=O)CCl)[C@@H](C)C[C@H]2[C@@H]3CCC4=CC(=O)C=C[C@]4(C)[C@@]3(F)[C@@H](O)C[C@@]21C
not listed: [6] | [14]
inactive: all other assays above

COc1cc(Cl)c(OC)cc1N
not listed: [7] | [11] | [19]
inactive: all other assays above

C[N+]1(CC2COC(c3ccccc3)(C3CCCCC3)O2)CCCCC1 (configuration not stated)
not listed: [6] | [8]
inactive: all other assays above

O=[N+]([O-])c1ccc2[nH]ncc2c1
not listed: [16] | [17] | [19]
inactive: all other assays above

Cn1c(=O)cc(Oc2ccc(F)cc2F)c2cnc(NCC(C)(C)O)nc21
not listed: [6] | [11] | [14] | [15] | [19]
inactive: all other assays above

C=C1[C@H]2CC[C@@H]3[C@H]2C(C)(C)CCC[C@]13C
not listed: [8] | [10] | [14] | [16] | [17] | [18] | [19]
inactive: all other assays above
